# Assay outcomes from PubChem BioAssay.
# This is a sample that favours compounds with a hit; in the whole collection about 3.7% have one here.
# Tau fluor counter: counter-screen for tau fibril formation inhibitors. AID 1463. tau K18 P301L Alexa594 fluorescence, heparin fibrillization. Potency, µM (top dose mostly 57.7 µM), inactives show top-dose activity change, negative = decrease. 0.93% of 280,000 active; note: % is set by controls: 0 for no effect and ±100 for the full control effect; nearly all actives have a fitted effect of over 55% in size
#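 Human tau K18 P301L (15 uM unlabeled, 0.24 uM Alexa 594-labeled) in 100 mM sodium acetate pH 7 with 20 uM heparin, 6 hr at 37 C. ThT 30 uM added, 1 hr ambient; Alexa 594 FP and total fluorescence read at 555/632 nm.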
# Tau fibril FP: blocks human tau fibril formation measured by polarization; Potency, µM (doses to about 57.7 µM), for the others: top-dose activity, negative = inhibition, most hits filed as inhibitors; 0.39% of 280,000 active; AID 1468; K18 P301L tau heparin fibrillization, Alexa594 FP, 6 h; P10636; note: % is set by controls: 0 for no effect and ±100 for the full control effect; nearly all actives have a fitted effect of over 55% in size
# Target sequence (P10636 561-689 P618L limits assumed): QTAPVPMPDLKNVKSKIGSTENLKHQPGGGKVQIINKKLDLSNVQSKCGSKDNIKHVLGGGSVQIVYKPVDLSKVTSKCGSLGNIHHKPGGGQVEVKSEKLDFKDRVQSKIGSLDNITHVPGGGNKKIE
#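 Human K18 P301L fragment (15 uM unlabeled plus 0.24 uM Alexa 594-labeled) in 100 mM sodium acetate pH 7 with compound, aggregation induced by 20 uM heparin for 6 hr at 37 C. ThT (30 uM) added for 1 hr, then Alexa 594 FP read.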
# HttQ103 aggreg: reduces HttQ103-GFP aggregates in PC12 cells; PC12 HttQ103-GFP aggregates, Acumen cytometry, 40 h; Potency, µM (series often up to 46.1 µM), inactives show top-dose activity change, negative = inhibition, most hits filed as inhibitors; 1.1% of 220,000 active; note: % is set by controls: 0 for no effect and ±100 for the full control effect; nearly all actives have a fitted effect of over 60% in size
#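 Ecdysone-promoter PC12 model expressing HTT exon 1 Q103 fused to GFP, induced by tebufenozide at 100 nM final. Compounds titrated; aggregates sized 1–25 µm scored on a 488 nm laser cytometer.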
# HTT cytoprotect: protects HTT-Q103 PC12 cells, measured by ATP; Potency, µM (series often up to 56.4 µM), for inactives: cytoprotection (ATP increase), most hits filed as activators; 0.14% of 230,000 active; PC12 HTT-Q103 induced, cytoprotection, ATP luminescence, 40 h; note: % of control where 0% means no effect; nearly all actives have a fitted effect of over 45% in size
#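 Cells were plated at 1500 per well in phenol red-free DMEM with 5% equine and 5% calf serum. Tebufenozide (100 nM final) and compounds were added, then ATPlite reagent, and luminescence was read.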
# Tau ThT inhib: blocks human tau fibril formation measured by thioflavin T | AID 1460 | 2.1% of 270,000 active | Potency, µM (doses to about 57.4 µM), for the others: top-dose activity, negative = inhibition, usual class: inhibitors | recombinant tau K18 P301L, heparin-induced fibrillization, ThT fluorescence; note: % is set by controls: 0 for no effect and ±100 for the full control effect; nearly all actives have a fitted effect of over 55% in size
#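 ThT emission at 510 nm, taken 1 hr after adding 30 uM dye, quantifies aggregates formed when 20 uM heparin acts on human tau K18 P301L for 6 hr at 37 C.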
# The depositor's hits bear a star; ? = inconclusive; nt = not tested or not shown; [ ] = remark or other dose. Calls come from the whole dose curve; as a rule, active = well fitted curve in the direction sought with a large enough effect; inconclusive = small, poorly fitted or top-dose-only effect, or another doubt; inactive = no such curve, though single readings can be large; an effect the other way counts as inactive or inconclusive. Potency is the fitted concentration of half-maximal effect.
SMILES,Tau fluor counter,Tau fibril FP,HttQ103 aggreg,HTT cytoprotect,Tau ThT inhib
COc1ccc(C(=O)NCc2oc(-c3ccccc3)cc2C(=O)O)cc1,3.2%,4.2%,3.16µM*,-1.0%[0.074 µM],3.3%
C[N+](C)([O-])Cc1cc(-c2ccccc2)ccc1O,nt,nt,nt,14.2%[10 µM],nt
COc1ccccc1-c1nc2ccccc2nc1-c1ccccc1OC,-4.2%,1.2%,5.3%,?,0.2%
CCOC(=O)c1cnc2ccccc2c1Nc1ccc(N2CCOCC2)cc1,-26.7%,0.6%,nt,nt,?
CCCCCCCCCCCCCCCCCC(=O)O[C@H](CC(=O)O)C[N+](C)(C)C,nt,nt,nt,6.4%[1.9 µM],nt
O=C(CN1CCCCC1)N1CCCc2c1c(=O)oc1ccc(OCc3ccccc3)cc21,3.1%,4.4%,?,3.16µM*,-8.5%
COc1ccc(-c2nc(CSCC(=O)NCCC(C)C)c(C)o2)cc1OC,-11.7%,-1.6%,nt,nt,-11.0%
COc1ccc(N/C=C/C(=O)c2ccc(Cl)cc2)cc1,-0.3%,-1.1%,6.8%,23.2%[10 µM],?
O=C(Nc1ccc(N2CCCC2)cc1)c1ccc(Br)o1,?,7.5%,12.6%,-28.0%[10 µM],8.91µM*
CCCNC(=O)OC[C@@H]1O[C@H](CCO/N=C(\C)CCN2CCc3nc(CC)c(CC)cc3C2)C=C[C@@H]1Oc1ccc(OC)cc1,-4.7%[11.6 µM],7.2%[11.6 µM],nt,4.0%[10 µM],-15.9%[11.5 µM]
Cc1ccc(Cl)cc1Nc1nc2ccccc2c2nncn12,?,4.7%,nt,nt,-6.1%
COc1ccc2c(c1)OC1(O)COc3cc(OC)c(OC)cc3C1=C2 (stereo unspecified),?,?,nt,nt,5.62µM*
CC1=CC(C)(C)Nc2ccc(OC(=O)CN3C(=O)c4cccc5cccc(c45)C3=O)cc21,?,?,?,-114.0%,12.6µM*
COc1ccc2nc(SCC(=O)N3CCNC3=O)[nH]c2c1,-8.9%,-1.7%,-4.3%,-19.0%,-10.7%
Cc1cc(C)c(NC(=O)c2sc3nc(C)cc(C)c3c2NC(=O)c2ccccc2)c(C)c1,-8.5%,-6.5%,nt,nt,-6.6%
COc1ccc(N/C=C2\C(=O)CCc3c2oc2cc(Cl)c(O)c(Cl)c32)cc1,?,15.9%,3.6%[9.22 µM],-3.4%[10 µM],2.51µM*
COc1cc(O)cc2cc3c(c(O)c12)C(=O)CC(C)(O)O3 (stereo unspecified),?,-14.2%,?,5.3%[10 µM],25.1µM*
C[C@H]1CN(CCO)CCN1c1ccccc1,nt,nt,nt,-3.8%[10 µM],nt
CCOC(=O)c1cnc2c(C)cccc2c1Nc1ccc(N2CCOCC2)cc1,?,?,-2.9%,-14.2%[10 µM],22.4µM*
O=C1NCN(c2ccccc2)C12CCN(CCCC(c1ccc(F)cc1)c1ccc(F)cc1)CC2,?,?,14.1µM*,?,?
CCOC(=O)c1cc(CC)sc1NC(=O)C1CC(=O)NN1Cc1ccccc1 (stereo unspecified),-4.6%,-0.4%,10µM*,0.0%[10 µM],-7.3%
O=C(Nc1ccccc1-c1nc2ccccc2[nH]1)c1ccc(S(=O)(=O)N2CCCCC2)cc1,?,12.6µM*,-6.3%,-28.4%,6.2%
COc1ccc(C(=O)CSc2nnc(Cn3cnc4ccccc43)o2)cc1,-6.4%,1.3%,10µM*,-12.3%[10 µM],-7.0%
O=C(c1nc2ccc([N+](=O)[O-])cc2[nH]c1=O)[C@@H](O)c1ccc2c(c1)OCO2,nt,nt,nt,-15.9%[10 µM],nt
Cc1nc2ccc(N=NN(C)C)cc2[nH]1,?,?,-9.0%[9.22 µM],12.0%[10 µM],10µM*
SMILES,Tau fluor counter,Tau fibril FP,HttQ103 aggreg,HTT cytoprotect,Tau ThT inhib
O=C1C2C3C=CC(C3)C2C(=O)N1/N=C/c1cc(Br)cc([N+](=O)[O-])c1O (stereo unspecified),-14.6%,-2.1%,12.6µM*,-3.8%[10 µM],7.94µM*
Cc1noc(C)c1-c1ccc2ncnc(N(C)Cc3ccco3)c2c1,-21.6%,-9.7%,nt,-47.9%,-21.4%
Cc1nn(-c2ccccc2)c(Cl)c1/C=C1\SC(=S)N(CCCCCC(=O)O)C1=O,4.6%,20.1%,24.0%[9.22 µM],18.1%[10 µM],?
O=C(Nc1ccc2c(c1)OCO2)[C@@H]1[C@@H]2C(=O)N(C3CCCCC3)C(=O)[C@@H]2C2c3ccccc3C=CN21 (stereo partly specified),?,-13.6%,?,-24.3%[0.074 µM],?
O=C1C=CC2=C3c4cc(O)c(O)cc4CC3(O)COC2=C1O (stereo unspecified),3.98µM*[quencher],7.94µM*,nt,4.9%[1.9 µM],3.16µM*
CCOc1ccc(N=Nc2c(C)noc2C)cc1,-23.1%,-11.3%,2.7%,-23.2%,15.8µM*
NNC(=O)c1ccc[n+](CCc2ccccc2)c1,nt,nt,nt,24.5%[10 µM],nt
Cc1cc(=O)oc2cc(O[C@@H]3O[C@H](C(=O)O)[C@@H](O)[C@H](O)[C@H]3O)ccc12,0.1%,-4.3%,nt,-3.2%[1.9 µM],-1.9%
CCOc1cc([N+](=O)[O-])cc(/C=C2/NC(=O)N(Cc3ccccc3F)C2=O)c1O,?,-3.3%,2.8%[9.22 µM],-2.1%[10 µM],14.1µM*
N#C/C(=N\Nc1ccccc1Cl)C(=O)c1ccccc1,-22.2%,?,?,-93.4%,20µM*
CC(/C=C1\SC(=S)N(C(C(=O)O)C(C)C)C1=O)=C\c1ccccc1 (stereo unspecified),-7.5%,-7.4%,15.2%[9.22 µM],4.5%[10 µM],22.4µM*
FC(F)(F)c1nc(N2CCCC2)ncc1-c1nnnn1-c1ccc(Cl)cc1,-20.9%,2.3%,?,3.55µM*,-9.9%
[O][C@H]1[C@@H](O)[C@@H](CO)O[C@@H](O[C@@H]2[C@@H]3OC[C@H]2O[C@H](O[C@@H]2[C@@H](O)[C@H](C[C@@H]4[C@@H]5OC[C@H]4O[CH][C@@H]5O)O[C@H](CO)[C@@H]2OS(=O)(=O)O)[C@@H]3OS(=O)(=O)O)[C@@H]1O,-6.6%,-3.2%,nt,nt,-3.2%
C=C(C(C)=O)C(O)c1ccc(Cl)cc1 (stereo unspecified),-6.7%,1.0%,nt,nt,-4.3%
Cc1cc(N2CCN(C)CC2)nc2ccc(NC(=O)Nc3ccccc3Cl)cc12,14.1µM*[quencher],?,nt,nt,14.1µM*
O=C(N/N=C/c1ccccc1O)c1cccc(C(F)(F)F)c1,-20.6%,4.8%,2.51µM*,nt,-2.6%
Cc1cc(C)n2nc(SCc3nnc(SCc4ccccc4C)s3)nc2n1,-13.3%,0.7%,12.6µM*,17.8%[10 µM],-12.3%
O=C(O)c1ccccc1N/N=C/c1cc(Br)cc(Br)c1O,?,21.8%,5.0%[9.22 µM],-19.5%[10 µM],14.1µM*
Cc1cc(SCC(=O)c2ccc(O)c(O)c2)n2nc(C)c(-c3ccccc3)c2n1,11.2µM*[quencher],-4.2%,-5.3%[9.22 µM],-38.2%[10 µM],?
O=[N+]([O-])c1ccc(N/N=C/c2sc(N3CCOCC3)nc2-c2ccccc2)c(S(=O)(=O)Nc2ccc(Cl)cc2)c1,?,14.9%,3.55µM*,-64.1%,?
CCN1c2cc(C)ccc2-n2cccc2C12CCN(C(=O)Nc1cc(OC)c(OC)c(OC)c1)CC2,-26.3%,?,nt,nt,-10.5%
O=C(O)CCCN1C(=O)/C(=C\c2ccc(-c3nc4ccccc4s3)o2)SC1=S,?,?,18.1%[9.22 µM],13.2%[10 µM],2.51µM*
CCOC(=O)c1sc(NC(=O)CSc2n[nH]c(-c3ccccc3)n2)c(C#N)c1C,?,?,20µM*,0.7%[10 µM],?
O=C(NC(=S)Nc1ccc(N2CCOCC2)cc1)c1cccc(Cl)c1,?,9.3%,11.6%,-19.7%[10 µM],12.6µM*
N#C/C(=C\c1ccc(O)c([N+](=O)[O-])c1)C(=O)NCc1ccccc1,-9.1%,9.2%,-4.2%,8.0%[10 µM],15.8µM*
